In publication PMC7862700, “An all-to-all approach to the identification of sequence-specific readers for epigenetic DNA modifications on cytosine”:

Columns and labels:
Test in all cases: DAPPL (digital affinity profiling via proximity ligation, sequencing); 10 mM Tris-HCl pH 7.5, 50 mM NaCl, 1 mM DTT, 4% glycerol, room temperature, 30 min; GST-TFs on glutathione beads, 16-mer random dsDNA library, 0.1% formaldehyde crosslink after washing; high values mean tight binding
Conditions in all cases: protein: recombinant; tags: N-terminal GST; dsDNA, one strand shown
[1] = molecular target: T1, ELK1 (Homo sapiens, UniProt P19419 1-428)
T1 sequence: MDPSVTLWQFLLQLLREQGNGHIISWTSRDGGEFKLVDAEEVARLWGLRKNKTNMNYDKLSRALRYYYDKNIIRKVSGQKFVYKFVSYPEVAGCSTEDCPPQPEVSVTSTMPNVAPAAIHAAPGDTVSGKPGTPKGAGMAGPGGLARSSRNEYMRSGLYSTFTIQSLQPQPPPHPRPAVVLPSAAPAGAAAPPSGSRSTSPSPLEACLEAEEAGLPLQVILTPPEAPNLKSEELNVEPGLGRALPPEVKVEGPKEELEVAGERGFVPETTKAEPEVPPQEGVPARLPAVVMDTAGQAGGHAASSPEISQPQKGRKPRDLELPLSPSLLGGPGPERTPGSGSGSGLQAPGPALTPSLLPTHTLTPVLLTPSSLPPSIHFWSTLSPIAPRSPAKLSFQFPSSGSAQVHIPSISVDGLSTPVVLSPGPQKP
Method in brief: (§1)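 Human transcription factors were made in yeast as GST fusions, captured on glutathione beads and barcoded with DNA. With a tag-only sample included, the pool was incubated with 200 nmole of a random double-stranded 16-mer DNA library in Tris/NaCl/DTT/glycerol buffer at room temperature for 30 min, then crosslinked with 0.1% formaldehyde after washing, ligated by proximity, amplified and sequenced. For binding signal, each hexamer's read frequency for a factor is divided by its frequency for the tag-only sample.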

[2] = molecular target: T2, GABPA (Homo sapiens, UniProt Q06546 1-454)
T2 sequence: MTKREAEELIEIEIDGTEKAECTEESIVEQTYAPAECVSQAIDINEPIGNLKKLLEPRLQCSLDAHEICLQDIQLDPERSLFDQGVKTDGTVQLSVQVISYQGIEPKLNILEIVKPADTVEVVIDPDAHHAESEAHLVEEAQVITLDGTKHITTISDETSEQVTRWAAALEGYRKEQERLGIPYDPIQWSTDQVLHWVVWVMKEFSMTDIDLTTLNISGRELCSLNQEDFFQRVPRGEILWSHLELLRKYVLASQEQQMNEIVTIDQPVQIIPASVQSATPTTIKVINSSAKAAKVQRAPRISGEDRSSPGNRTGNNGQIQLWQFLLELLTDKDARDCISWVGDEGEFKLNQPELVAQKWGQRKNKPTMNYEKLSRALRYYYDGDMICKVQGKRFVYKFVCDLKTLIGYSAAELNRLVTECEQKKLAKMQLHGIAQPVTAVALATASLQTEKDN
Method in brief: as §1

[3] = molecular target: ELF1 (Homo sapiens, UniProt P32519 1-619)
Method in brief: as §1

[4] = molecular target: T3, ELK3 (Homo sapiens, UniProt P41970 1-407)
T3 sequence: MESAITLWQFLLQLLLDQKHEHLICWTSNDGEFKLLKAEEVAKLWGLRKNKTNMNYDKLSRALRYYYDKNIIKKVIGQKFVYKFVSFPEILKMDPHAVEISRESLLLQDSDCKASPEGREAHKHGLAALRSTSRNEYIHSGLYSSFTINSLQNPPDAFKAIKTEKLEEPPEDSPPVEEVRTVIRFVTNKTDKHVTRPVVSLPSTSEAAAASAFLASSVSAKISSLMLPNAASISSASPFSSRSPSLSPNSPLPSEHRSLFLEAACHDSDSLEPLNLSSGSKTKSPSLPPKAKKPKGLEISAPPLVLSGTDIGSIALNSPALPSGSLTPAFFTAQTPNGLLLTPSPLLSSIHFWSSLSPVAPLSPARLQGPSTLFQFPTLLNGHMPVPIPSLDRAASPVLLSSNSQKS
Method in brief: as §1

[5] = molecular target: T4, FEV (Homo sapiens, UniProt Q99581 1-238)
T4 sequence: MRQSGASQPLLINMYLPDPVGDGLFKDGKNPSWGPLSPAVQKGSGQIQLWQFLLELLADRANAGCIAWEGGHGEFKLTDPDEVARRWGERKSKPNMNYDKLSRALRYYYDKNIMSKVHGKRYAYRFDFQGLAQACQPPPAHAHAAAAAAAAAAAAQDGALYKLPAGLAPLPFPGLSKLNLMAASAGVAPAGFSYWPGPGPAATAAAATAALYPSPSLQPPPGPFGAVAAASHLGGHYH
Method in brief: as §1

[6] = molecular target: ELF4 (Homo sapiens, UniProt Q99607 1-663)
Method in brief: as §1

[7] = molecular target: T5, ELF3 (Homo sapiens, UniProt P78545 1-371)
T5 sequence: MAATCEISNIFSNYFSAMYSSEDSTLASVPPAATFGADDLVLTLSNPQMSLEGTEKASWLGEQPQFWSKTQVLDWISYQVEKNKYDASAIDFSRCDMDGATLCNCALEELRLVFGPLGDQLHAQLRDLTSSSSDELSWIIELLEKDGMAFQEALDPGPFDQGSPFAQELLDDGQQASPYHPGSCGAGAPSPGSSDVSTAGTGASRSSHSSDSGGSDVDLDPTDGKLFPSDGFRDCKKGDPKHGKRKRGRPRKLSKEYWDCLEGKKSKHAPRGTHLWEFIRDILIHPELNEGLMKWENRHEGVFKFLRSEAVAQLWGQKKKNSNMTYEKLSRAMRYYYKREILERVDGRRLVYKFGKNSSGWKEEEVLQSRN
Method in brief: as §1

[8] = molecular target: ETV1 (Homo sapiens, UniProt P50549 1-477)
Method in brief: as §1

[9] = molecular target: T6, ERF (Homo sapiens, UniProt P50548 1-548)
T6 sequence: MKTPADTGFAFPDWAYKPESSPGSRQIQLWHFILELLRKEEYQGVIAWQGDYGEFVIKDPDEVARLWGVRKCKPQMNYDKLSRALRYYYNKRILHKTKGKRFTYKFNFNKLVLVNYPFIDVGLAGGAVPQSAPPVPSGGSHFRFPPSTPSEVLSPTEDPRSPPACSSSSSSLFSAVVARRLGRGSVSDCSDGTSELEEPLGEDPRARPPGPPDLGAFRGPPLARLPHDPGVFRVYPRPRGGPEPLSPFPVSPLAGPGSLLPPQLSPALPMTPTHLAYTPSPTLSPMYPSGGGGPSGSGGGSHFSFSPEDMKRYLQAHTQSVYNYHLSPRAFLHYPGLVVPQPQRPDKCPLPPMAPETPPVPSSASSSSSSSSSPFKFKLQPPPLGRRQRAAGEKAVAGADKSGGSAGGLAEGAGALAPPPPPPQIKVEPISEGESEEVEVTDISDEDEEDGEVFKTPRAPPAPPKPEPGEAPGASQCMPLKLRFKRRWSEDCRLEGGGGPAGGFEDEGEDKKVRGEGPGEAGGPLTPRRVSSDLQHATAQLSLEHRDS
Method in brief: as §1

[10] = molecular target: T7, ETV3L (Homo sapiens, UniProt Q6ZN32 1-361)
T7 sequence: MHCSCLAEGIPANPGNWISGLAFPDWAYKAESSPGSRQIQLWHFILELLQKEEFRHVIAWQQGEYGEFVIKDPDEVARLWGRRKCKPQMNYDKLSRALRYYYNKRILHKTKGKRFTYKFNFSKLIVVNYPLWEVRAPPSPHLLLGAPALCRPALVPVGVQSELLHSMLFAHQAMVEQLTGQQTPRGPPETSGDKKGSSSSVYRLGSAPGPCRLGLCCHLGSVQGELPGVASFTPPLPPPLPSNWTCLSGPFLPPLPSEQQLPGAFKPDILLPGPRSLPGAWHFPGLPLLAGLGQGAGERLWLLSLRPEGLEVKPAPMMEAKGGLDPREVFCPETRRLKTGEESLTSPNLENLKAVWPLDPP
Method in brief: as §1

[11] = molecular target: T8, EHF (Homo sapiens, UniProt Q9NZC4 1-300)
T8 sequence: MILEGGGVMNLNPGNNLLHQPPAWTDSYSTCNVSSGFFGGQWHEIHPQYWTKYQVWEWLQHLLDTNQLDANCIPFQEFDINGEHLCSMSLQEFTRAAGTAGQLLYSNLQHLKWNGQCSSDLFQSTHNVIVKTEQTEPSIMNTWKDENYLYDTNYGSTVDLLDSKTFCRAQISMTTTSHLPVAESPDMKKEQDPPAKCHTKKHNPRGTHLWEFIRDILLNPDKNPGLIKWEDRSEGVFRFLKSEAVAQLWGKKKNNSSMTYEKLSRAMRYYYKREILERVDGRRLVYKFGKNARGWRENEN
Method in brief: as §1

[12] = molecular target: T9, ELK4 (Homo sapiens, UniProt P28324-2 1-405)
T9 sequence: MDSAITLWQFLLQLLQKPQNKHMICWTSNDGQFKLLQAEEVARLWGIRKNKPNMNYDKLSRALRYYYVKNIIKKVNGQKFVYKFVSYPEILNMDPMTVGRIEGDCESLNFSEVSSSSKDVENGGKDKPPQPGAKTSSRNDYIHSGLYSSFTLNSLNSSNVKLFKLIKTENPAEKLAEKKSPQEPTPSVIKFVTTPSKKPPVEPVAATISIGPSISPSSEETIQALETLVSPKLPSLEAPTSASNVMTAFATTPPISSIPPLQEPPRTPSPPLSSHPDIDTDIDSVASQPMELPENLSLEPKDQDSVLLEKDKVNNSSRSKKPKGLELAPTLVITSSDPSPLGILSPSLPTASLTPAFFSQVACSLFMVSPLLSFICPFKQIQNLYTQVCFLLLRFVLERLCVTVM
Method in brief: as §1

[13] = molecular target: T10, ETS2 (Homo sapiens, UniProt P15036 1-469)
T10 sequence: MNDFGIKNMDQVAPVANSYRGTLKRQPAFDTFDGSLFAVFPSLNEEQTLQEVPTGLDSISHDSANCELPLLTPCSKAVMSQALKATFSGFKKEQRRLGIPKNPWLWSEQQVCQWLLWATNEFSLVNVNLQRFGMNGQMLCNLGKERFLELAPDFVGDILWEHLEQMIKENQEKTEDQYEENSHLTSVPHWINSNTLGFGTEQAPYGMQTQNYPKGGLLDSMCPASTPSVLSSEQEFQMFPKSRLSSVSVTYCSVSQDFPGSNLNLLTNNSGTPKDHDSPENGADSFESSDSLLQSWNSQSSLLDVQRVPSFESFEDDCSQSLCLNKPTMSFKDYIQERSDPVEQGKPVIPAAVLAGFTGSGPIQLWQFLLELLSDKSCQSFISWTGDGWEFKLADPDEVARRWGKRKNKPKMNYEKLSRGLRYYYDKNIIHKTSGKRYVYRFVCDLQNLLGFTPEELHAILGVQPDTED
Method in brief: as §1

ELF1, sequence (P32519 whole entry): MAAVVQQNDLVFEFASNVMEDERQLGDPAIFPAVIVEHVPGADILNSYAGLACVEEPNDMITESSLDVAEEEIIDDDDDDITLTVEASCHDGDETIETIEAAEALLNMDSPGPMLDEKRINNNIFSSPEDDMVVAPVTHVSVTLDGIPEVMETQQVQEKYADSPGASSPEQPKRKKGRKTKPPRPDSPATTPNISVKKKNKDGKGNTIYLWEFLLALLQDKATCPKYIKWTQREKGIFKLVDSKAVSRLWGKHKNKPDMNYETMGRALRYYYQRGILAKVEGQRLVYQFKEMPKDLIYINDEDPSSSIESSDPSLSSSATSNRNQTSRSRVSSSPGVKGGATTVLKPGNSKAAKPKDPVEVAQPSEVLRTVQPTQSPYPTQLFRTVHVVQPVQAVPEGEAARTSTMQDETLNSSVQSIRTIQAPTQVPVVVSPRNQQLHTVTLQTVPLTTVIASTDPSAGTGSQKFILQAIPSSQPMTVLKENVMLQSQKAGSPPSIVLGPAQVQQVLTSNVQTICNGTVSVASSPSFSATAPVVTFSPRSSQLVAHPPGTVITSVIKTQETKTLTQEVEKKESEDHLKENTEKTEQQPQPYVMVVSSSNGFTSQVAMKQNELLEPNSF
ELF4, sequence (Q99607 whole entry): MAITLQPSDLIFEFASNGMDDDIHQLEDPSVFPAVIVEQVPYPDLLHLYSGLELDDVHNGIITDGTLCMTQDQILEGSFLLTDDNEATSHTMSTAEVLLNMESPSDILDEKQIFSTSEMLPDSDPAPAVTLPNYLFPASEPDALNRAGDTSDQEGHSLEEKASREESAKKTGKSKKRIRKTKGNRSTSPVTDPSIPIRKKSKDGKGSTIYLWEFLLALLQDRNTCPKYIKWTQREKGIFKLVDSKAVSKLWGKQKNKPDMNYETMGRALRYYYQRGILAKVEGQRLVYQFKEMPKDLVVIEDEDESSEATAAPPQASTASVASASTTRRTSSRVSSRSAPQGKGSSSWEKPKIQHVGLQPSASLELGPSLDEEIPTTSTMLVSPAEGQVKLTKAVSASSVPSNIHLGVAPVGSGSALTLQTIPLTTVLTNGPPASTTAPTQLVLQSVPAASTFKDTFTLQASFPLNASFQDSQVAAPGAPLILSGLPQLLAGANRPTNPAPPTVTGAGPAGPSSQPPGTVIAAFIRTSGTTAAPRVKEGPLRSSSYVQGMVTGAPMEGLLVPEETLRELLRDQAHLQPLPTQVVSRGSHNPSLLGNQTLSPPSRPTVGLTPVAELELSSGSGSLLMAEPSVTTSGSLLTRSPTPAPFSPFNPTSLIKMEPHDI
ETV1, sequence (P50549 whole entry): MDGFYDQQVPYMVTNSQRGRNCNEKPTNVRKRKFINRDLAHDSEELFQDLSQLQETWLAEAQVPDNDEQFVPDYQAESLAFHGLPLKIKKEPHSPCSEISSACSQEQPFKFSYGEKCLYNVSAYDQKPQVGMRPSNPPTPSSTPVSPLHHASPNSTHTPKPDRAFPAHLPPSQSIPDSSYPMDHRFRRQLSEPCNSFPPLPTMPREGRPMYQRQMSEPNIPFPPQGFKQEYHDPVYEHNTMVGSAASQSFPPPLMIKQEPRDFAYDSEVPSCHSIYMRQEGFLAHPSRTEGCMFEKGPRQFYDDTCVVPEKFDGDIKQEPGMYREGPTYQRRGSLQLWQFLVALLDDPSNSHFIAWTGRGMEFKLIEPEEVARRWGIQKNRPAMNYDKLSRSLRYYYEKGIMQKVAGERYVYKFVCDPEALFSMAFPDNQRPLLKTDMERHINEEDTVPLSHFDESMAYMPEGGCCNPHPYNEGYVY

| Sequence | binding signal [1] | binding signal [2] | binding signal [3] | binding signal [4] | binding signal [5] | binding signal [6] | binding signal [7] | binding signal [8] | binding signal [9] | binding signal [10] | binding signal [11] | binding signal [12] | binding signal [13] |
| --- | --- | --- | --- | --- | --- | --- | --- | --- | --- | --- | --- | --- | --- |
| CATCAA | 1.01 fold enrichment (6-mer frequency, TF over GST control) | 1.03 fold enrichment (6-mer frequency, TF over GST control) | 1.03 fold enrichment (6-mer frequency, TF over GST control) | 1.07 fold enrichment (6-mer frequency, TF over GST control) | 1 fold enrichment (6-mer frequency, TF over GST control) | 1.05 fold enrichment (6-mer frequency, TF over GST control) | 1.03 fold enrichment (6-mer frequency, TF over GST control) | 1.01 fold enrichment (6-mer frequency, TF over GST control) | 1.02 fold enrichment (6-mer frequency, TF over GST control) | 1.08 fold enrichment (6-mer frequency, TF over GST control) | – | – | – |
| TCATTG | 1.01 fold enrichment (6-mer frequency, TF over GST control) | 1 fold enrichment (6-mer frequency, TF over GST control) | 1.03 fold enrichment (6-mer frequency, TF over GST control) | – | – | – | – | – | 1.04 fold enrichment (6-mer frequency, TF over GST control) | 1.04 fold enrichment (6-mer frequency, TF over GST control) | 1.03 fold enrichment (6-mer frequency, TF over GST control) | 1.07 fold enrichment (6-mer frequency, TF over GST control) | 1 fold enrichment (6-mer frequency, TF over GST control) |
